# From the supplement of paper PMC10720658
# ± gives the standard deviation of the averaged measurements.
# Test system: AEK1 (Tb927.3.2440)
# Assay: percent reduction in TR-FRET probe signal relative to DMSO control; higher = stronger displacement of ATP-site probe (binding)
# Conditions: 1 µM; incubation time 1 h
row,SMILES,percent reduction in TR-FRET probe signal [%]
1,COc1cc(Nc2ncc3c(n2)-c2ccc(Cl)cc2C(c2c(F)cccc2OC)=NC3)ccc1C(=O)O [Alisertib (MLN8237)],2.08 ± 9.1
2,COc1cc2c(Nc3ccc(NC(=O)c4ccccc4)cc3)ncnc2cc1OCCCN1CCOCC1,4.13 ± 16
3,Nc1ncnc2c1c(-c1cccc(OCc3ccccc3)c1)cn2[C@H]1C[C@@H](CN2CCC2)C1,0.997 ± 12
4,Nc1ncnc2c1c(-c1cnc3[nH]ccc3c1)nn2C1CCCC1,21.6 ± 20
5,O=C(Nc1cc(C(F)(F)F)cc(C(F)(F)F)c1)c1cc(Cl)ccc1O,8.68 ± 3.7
6,NC1(C(=O)N[C@@H](CCO)c2ccc(Cl)cc2)CCN(c2ncnc3[nH]ccc23)CC1,3.79 ± 1.4
7,COc1cc(N2CCC(N)CC2)ccc1Nc1ncc(Cl)c(-c2c[nH]c3ccccc23)n1,7.47 ± 4.6
8,CNC(=O)Nc1ccc(-c2nc(N3CC4CCC(C3)O4)c3cnn(C4CCC5(CC4)OCCO5)c3n2)cc1,-1.55 ± 9.3
9,CCS(=O)(=O)Nc1ccc2c(c1)/C(=C(/Nc1ccc(CN3CCCCC3)cc1)c1ccccc1)C(=O)N2 [Hesperadin],97.4 ± 5.1
10,CS(=O)(=O)N1CCc2c(-c3cnc(N)nc3)nc(N3CCOCC3)nc21,-5.47 ± 9.1
11,Cc1nc(NC(=O)N2CCC[C@H]2C(N)=O)sc1-c1csc(C(C)(C)C)n1,3.71 ± 6.7
12,CN1CCCN(C(=O)c2cccc(-c3ccc(/C=C4/C(=O)Nc5ccc(Cl)cc54)o3)c2)CC1.Cl,-0.203 ± 9.8
13,Cc1cc(C)c(/C=C2\C(=O)Nc3ccccc32)[nH]1 [Semaxanib (SU5416)],2.37 ± 8.9
